Laboratory results as given in PubChem BioAssay (NCI).
Compounds without any hit were thinned out: in the full panel of roughly 83,000, 20% have a hit.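 Cell lines were cultured in 96-well plates, exposed to a single compound concentration, and assessed for percent growth 48 hours later.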 Calls of active or inactive are those of the source. Rule for the calls: active = growth percent below 10; inactive = the rest.

The compounds below were run on HL-60(TB) leukemia (assay: NCI-60 one-dose screen, 48 h (100 = growth as untreated, 0 = no growth, -100 = all killed)). Settings: 10 µM unless noted.

Row | Compound | growth
1 | CCCC(=O)Oc1ccc(CC)cc1 | 97.6% (inactive)
2 | Cc1nc2c3c(ncn2n1)Oc1c(c(=O)[nH]c2ccccc12)C3c1ccc(Cl)cc1 (stereo unspecified) | 98% (inactive)
3 | Cc1nc(Nc2cn[nH]c2C(=O)Nc2ccc(CN3CCN(C)CC3)cc2)c2ccsc2n1 | 113% (inactive)
4 | O=C1CCCCN1c1ccc(C2=NCCCN2)cc1 | 70.7% (inactive)
5 | COc1cc(/C=C2\C=C(c3ccc(F)cc3)N(Cc3ccccc3)C2=O)cc(OC)c1OC | 75.9% (inactive)
6 | Cc1cccc(NCS(=O)(=O)O)c1 | 103% (inactive)
7 | [O-]/[N+](=C\c1ccccc1)CC1(O)CCCCC1 | 98.5% (inactive)
8 | Cc1nc(N)nc(SCc2ccccc2)c1Br | 53.2% (inactive)
9 | C=CCC(=O)N[C@H](/C=C/C(=O)O)Cc1ccc(-c2cc(Cl)cc(Cl)c2)cc1 | 101% (inactive)
10 | COc1ccc(C2CC(c3ccccc3)=NN2c2nc(C)c(C(C)=O)s2)cc1 (stereo unspecified) | 101% (inactive)
11 | CO[C@H](C(=O)[C@@H](O)[C@@H](C)O)[C@@H]1Cc2cc3cc(O[C@H]4C[C@@H](O[C@H]5C[C@@H](O)[C@H](O)C(C)O5)[C@H](O)C(C)(O)O4)cc(O)c3c(O)c2C(=O)[C@H]1O[C@H]1C[C@@H](O[C@H]2C[C@@H](O[C@H]3C[C@@H](OC)[C@H](O)C(C)O3)[C@@H](O)C(C)O2)[C@H](O)C(C)O1 (stereo partly specified) | 71% (inactive)
12 | S=c1ssnc1-c1cccs1 | 95.1% (inactive)
13 | COc1ccc(C(=O)Cn2cnc3c(Nc4cc(C(=O)Nc5ccc(N6CCN(CCO)CC6)cc5)ccc4C)ncnc32)cc1 | 83.6% (inactive)
14 | CCN(CC)CCCC(Cc1ccccc1)Nc1c2ccc(Cl)cc2nc2ccc(OC)cc12 (stereo unspecified) | 19.5% (inactive)
15 | COC(=O)c1nc(-c2ccc(C)cc2)oc1N1CCOCC1 | 93.7% (inactive)
16 | COc1ccc(NC(=O)Nc2ccc(Nc3nc(C)cc(Nc4ccc(C)cc4)n3)cc2)cc1 | -55.4% (active)
17 | CCCCC1=c2c([nH]c3ccc(OC)cc23)=NC2C=CC=NC12 (stereo unspecified) | 80.5% (inactive)
18 | C=C1C(=O)O[C@H]2[C@H]1CC/C(CNC(=O)/C=C/c1ccc(Br)cc1)=C\CC[C@@]1(C)O[C@@H]21 | -15.8% (active)

Row | Compound | growth
19 | C=CCC(CCC(CC=C)C(=O)OCC)C(=O)OCC (stereo unspecified) | 99.8% (inactive)
20 | O=C1CSC(=S)N1CCc1ccc(O)cc1 | 92% (inactive)
21 | CCCCCO/N=C\c1c2c(O)c3c(O)c(C)c4c(c3c1O)C(=O)C(C)(O/C=C\C(OC)C(C)C(OC(C)=O)C(C)C(O)C(C)C(O)C(C)/C=C\C=C(\C)C(=O)N2)O4 (stereo unspecified) | -6.96% (active)
22 | CCOc1ccc(C(C)=O)cc1NC(=O)c1cccc(-c2nnn(CC)n2)c1 | 7.31% (active)
23 | Cc1ccc(C(SCC(N)C(=O)O)(c2ccccc2)c2ccc(C)cc2)cc1 (stereo unspecified) | -36% (active)
24 | C[C@H]1[C@H](C)CC[C@]2(C(=O)O)CC[C@]3(C)C(=CC[C@@H]4[C@@]5(C)C[C@@H](Cc6cn([C@@H]7O[C@H](CO)[C@@H](O)[C@H](O)[C@H]7O)nn6)[C@H](O)C(C)(C)[C@@H]5CC[C@]43C)[C@H]12 | 91% (inactive)
25 | Cl.Fc1c[c-]c(-c2ccccn2)c(F)c1.[Pt].c1ccc([PH+](C[PH+](c2ccccc2)c2ccccc2)c2ccccc2)cc1 | -33.7% (active)
26 | O=C(COc1ccc(/C=C2\Oc3ccccc3C2=O)cc1)Nc1nccs1 | -36.2% (active)
27 | CCCCCCCCCCCCCCCCCCn1cc(COc2ccc(C=O)cc2)nn1 | 86.7% (inactive)
28 | COc1cnc2c(c1)C(=O)c1c-2n(CCCn2ccnc2)c(=O)c2cc(Cl)ccc12 | -26.1% (active)
29 | COc1cc2nc(Nc3ccc(F)cc3)nc(N)c2cc1OC | 79.4% (inactive)
30 | O=c1oc2ccc(F)cc2c(=O)n1-c1ccc(Br)cc1F | -45.3% (active)
31 | O=C(Nc1ccc(C(=O)/C=C/c2ccc(N3CCOCC3)cc2)cc1)Nc1ccc([N+](=O)[O-])cc1 | 70.6% (inactive)
32 | O=C(Nc1ccc(F)cc1)ON=C1CCCCC1 | 86.8% [100 µM] (inactive)
33 | CC(=O)C1CCC2C3CC(C)=C4CC(O)CCC4(C)C3CCC12C (stereo unspecified) | 98.7% (inactive)
34 | Cc1ccc(-c2csc(NC(=O)CSc3nc(N)cc(N)n3)n2)cc1 | 48.9% (inactive)
35 | COc1cccc(C2C3=C(COC3=O)N(CCO)c3cc4c(cc32)CCC4)c1 (stereo unspecified) | -0.364% (active)
36 | COc1ccc(/C=C/C(=O)Nc2cc(/C=C\c3cc(OC)c(OC)c(OC)c3)cc(OC)c2OC)cc1OC | -38.1% (active)
